BAZ2B inh – blocks human BAZ2B; Q9UIF8; AlphaScreen BAZ2B-H3K14Ac peptide displacement; Potency, µM (titrated, usually from 114 µM), most hits filed as inhibitors; 360,000 tested, 4.4% active; AID 504333; note: nearly all actives have a fitted effect of over 60% in size
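AlphaScreen displacement: compounds (up to 110uM) incubated 30 min at room temperature with a preformed 50 nM BAZ2B/50 nM biotinylated H3K14Ac peptide complex in PBS pH 7.4 with Tween-20. Donor and acceptor beads at 10 ug/mL final added, 20 min light-protected before reading.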
HP1b chromo inh – inhibitors of HP1-beta chromodomain binding to methylated histone tails | 390,000 tested, 0.56% active | AlphaScreen HP1-beta / biotin-H3K9me3 peptide binding | P83916 | Potency, µM (series often up to 114 µM), actives largely listed as inhibitors; note: nearly all actives have a fitted effect of over 70% in size
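Compound inhibition of the preformed complex between 50 nM HP1-beta and 50 nM biotinylated H3K9me3 peptide was read by AlphaScreen. Buffer was PBS pH 7.4 with 0.01% Tween-20. Incubations ran 30 min at room temperature, with 10 ug/mL donor/acceptor beads.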
G9a inh – G9a (human) methyltransferase inhibition | G9a H3K9 monomethylation, AlphaScreen, 2 h | Potency, µM (top dose mostly 102 µM), actives largely listed as inhibitors | 350,000 tested, 8.8% active | AID 504332; note: nearly all actives have a fitted effect of over 75% in size
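Using a bead-based AlphaScreen, monomethylated H3K9 product from 2 h room-temperature reactions (G9a 20 nM, peptide 500 nM, SAM 20 uM) was detected with 0.5 ug/mL rabbit anti-H3K9me1 antibody.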
JMJD2A Tudor inh – JMJD2A Tudor domain (human) inhibition. O75164. AlphaScreen JMJD2A-Tudor / H3K4me3 peptide binding. Potency, µM (doses to about 114 µM), hits mostly inhibitors. 390,000 tested, 4.4% active; note: nearly all actives have a fitted effect of over 50% in size
Sfp inh – Sfp phosphopantetheinyl transferase inhibition | Q9F4F7 | Biochemical Sfp PPTase activity, qHTS | Potency, µM, usual class: inhibitors | 310,000 tested, 3.5% active;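 note: the enzyme is Sfp with the accession as filed and its product quenches rhodamine fluorescence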
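After 15 min at room temperature with compound, 15 nM Sfp received 5 uM rhodamine-CoA plus 12.5 uM BHQ-2-ybbR (50 mM Hepes pH 7.6, 10 mM MgCl2). Rate came from the fluorescence difference over 30 min, ex 525/em 598 nm.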
Hits are given with their value; i = inactive; ? = inconclusive; nt = no result given; [ ] = dose if it differs, or a comment. Hits are enriched below; roughly 12% of the tested compounds scored in any of these assays. Calls come from the whole dose curve; as a rule, active = well fitted curve in the direction sought with a large enough effect; inconclusive = small, poorly fitted or top-dose-only effect, or another doubt; inactive = no such curve, though single readings can be large; an effect the other way counts as inactive or inconclusive.

SMILES	BAZ2B inh	HP1b chromo inh	G9a inh	JMJD2A Tudor inh	Sfp inh
Cc1cc(C)c(C)c(OCC(=O)N2CCOCC2)c1	i	i	i	i	i
Cc1cc(C)cc(NC(=O)Nc2cccs2)c1	i	i	?	i	nt
Cc1ccc(CN2CCN(C3CCN(C(=O)Nc4ccccc4C(F)(F)F)CC3)C(=O)C2=O)cc1	i	i	i	i	nt
N#Cc1ccsc1NC(=O)c1ccc(Cl)c([N+](=O)[O-])c1	i	i	nt	i	i
C/C(CCN1CCCCc2nc(C)c(C)cc21)=N\OC[C@@H](O)[C@H]1O[C@@H]2OC(C)(C)O[C@@H]2[C@H]1O	i	nt	50µM	nt	i
CCc1ccc(N2CCN(CCNC(=O)Nc3ccc(OC)cc3)CC2)cc1	i	i	i[0.501 µM]	i	i
Cc1ccc(CNC(=O)[C@@H]2C[C@H]2[C@@H](NP(=O)(c2ccccc2)c2ccccc2)c2ccccc2)o1	nt	nt	nt	nt	50.1µM
COc1ccc(N2CCN(CCCNC(=O)C3(S(=O)(=O)c4ccc(Cl)cc4)CC3)CC2)cc1	?	?	?	50µM	i
O=C(O)CC/C(=N\NC(=O)c1ccncc1)c1ccccc1	i	i	nt	25.1µM	i
CCC(C)C(=O)Nc1cc(Cl)ccc1C(=O)O (configuration not stated)	i	i	i	i	i
CCCNC1=C(N(C(C)=O)c2cccc(F)c2)C(=O)c2ccccc2C1=O	i	i	i	i	i
COC(=O)c1cc(NCc2ccccc2F)ccc1N1CCOCC1	i	i	45µM	i	i
S=c1[nH]nc(Cc2ccc(Br)cc2)n1/N=C/c1ccc(Cl)cc1	i	?	?	79µM	14µM
CCOC(=O)C1CCCN(Cc2nc3ccc([N+](=O)[O-])cc3c(=O)n2-c2ccc(OC)cc2OC)C1 (configuration not stated)	i	i	39.8µM	?	i
O=C(Nc1nc(-c2ccccn2)cs1)c1ccccc1-n1cnnn1	22µM	i	10µM	?	16µM
Cc1ccc(/C=C/c2onc(C)c2S(=O)(=O)N2CCC(C(=O)N3CCOc4ccc(C)cc43)CC2)cc1	i	i	i	i	nt
Nc1ccc(S(=O)(=O)NC2=NCCCCC2)cc1N	nt	i	?	i	i
Cc1cc(C(=O)O)ccc1-c1ccc(/C=N/n2cnnc2)o1	i	i	56.2µM	i	i
Cc1ccc(Nc2nnns2)cc1	i	?	5.62µM	i	6.31µM
COc1ccc(Nc2nc(C(=O)N3CCc4ccccc4C3)cs2)cc1	?	?	nt	45µM	i
CC1OC(O[C@H]2CC[C@]3(C)C4C=C[C@]56OC[C@@]7(CC[C@@H](C)[C@H](C)C75)[C@H](O)C[C@@]6(C)[C@]4(C)CC[C@H]3C2(C)C)C(OC2OC(CO)C(O)C(O)C2OC2OCC(O)C(O)C2O)C(O)C1O (some centres not stated)	?	nt	i[12.7 µM]	nt	89µM
CCN(CC)S(=O)(=O)c1cccc(NC(=O)COC(=O)/C=C/c2ccco2)c1	50µM	i	16µM	i	28µM
O=C(c1ccc(S(=O)(=O)N2CCC(c3nc4ccccc4[nH]3)CC2)cc1)N1CCOCC1	?	i	7.9µM	28µM	50µM
CC(C)(O)c1cc(=O)sc2nc3ccccc3n12	i	i	i	i	i
Cc1ccc(S(=O)(=O)Oc2ccccc2[N+](=O)[O-])cc1	nt	i	nt	i	nt
SMILES	BAZ2B inh	HP1b chromo inh	G9a inh	JMJD2A Tudor inh	Sfp inh
CCOc1cc(/C=N/NC(=O)c2cccc(S(=O)(=O)N3CCCC3)c2)ccc1OCC(=O)N(C)C	i	i	i	i	nt
O=C1CCC=C1C(O)c1ccccc1 (configuration not stated)	nt	nt	nt	nt	i
Cc1ccc2nc(-c3ccccn3)c(NC3CCCC3)n2c1	i	?	i	45µM	i
COC(=O)[C@@]1(Cc2ccc(F)cc2)[C@H]2c3cc(C(=O)N(C)C)n(CCCNc4ccc(C(F)(F)F)cc4Cl)c3C[C@H]2CN1C(=O)c1ccccc1	nt	nt	nt	nt	i
O=C(Nc1ccncc1)c1cncc(Br)c1	i	i	?	i	i
Cc1nn(C)c2c1c(-c1ccccc1)cc(=O)n2C(C)C(=O)NCc1ccc(F)cc1 (configuration not stated)	i	i	i	i	nt
C=CCc1cc(Cl)ccc1OCCNCCCOC	i	?	20µM	2.5µM	i
COCCn1c(SCC(=O)OCc2ccccc2)nc2c1c(=O)[nH]c(=O)n2C	i	i	32µM	i	i
CC(C)(C)c1ccc(C(=O)NC(=S)NNC(=O)c2cccs2)cc1	i	i	39.8µM	?	i
CCc1ccc(S(=O)(=O)c2cn(Cc3ccccc3)c3cc(F)c(F)cc3c2=O)cc1	i	i	?	i	nt
Cc1ccc(-c2cc(-c3n[nH]c(=S)o3)c3ccccc3n2)cc1	?	i	?	?	i
CCOC(=O)c1[nH]cnc1N=Nc1c(O)ccc2ccccc12	11µM	i	50µM	79µM	i
O=C(O)c1ccc(CP(=O)(c2ccccc2)c2ccccc2)cc1	i	i	i[0.501 µM]	i	i
CC1=C(/C=C/C(C)=C/C=C/C(C)=C/C(=O)O)C(C)(C)CCC1O (configuration not stated)	nt	nt	i	nt	i
COc1cccc(N/C=C/C(=O)c2ccc(Br)cc2)c1	nt	i	nt	i	nt
CC1C(=O)N2CCCc3cc(NC(=O)C(=O)NCCc4c[nH]c5ccccc45)cc1c32 (configuration not stated)	i	i	28.2µM	?	nt
CCN(CC)CCNC(=O)c1ccc(NC(=O)c2ccc(C(=O)c3ccccc3)cc2)cc1	i	i	7.08µM	i	nt
COc1cccc(NC2=C(NCCO)C(=O)c3ccccc3C2=O)c1	35.5µM	?	i[0.501 µM]	50.1µM	i
Cc1c(-c2ccc(Br)cc2)[n+](=O)c2c(n1[O-])CCCCC2	i	i	nt	i	i
CC(/C=C1\SC(=S)N(CC(=O)O)C1=O)=C\c1ccccc1	i	i	i	i	i
CCOc1ccc(N2CC(c3nc4ccccc4n3Cc3cccc(C)c3)CC2=O)cc1 (configuration not stated)	i	i	?	i	nt
CCN1C(c2ccccc2)=C(c2ccccc2)S/C1=C\C=C1/SC(=S)N(C)C1=O	nt	8.9µM	nt	7.9µM	nt
Cc1ccc(C)c(S(=O)(=O)N2CCN(C(=O)CN3C(=O)C4CC=CCC4C3=O)CC2)c1 (configuration not stated)	i	i	50µM	i	nt
O=C(OC1CCCCC1=O)c1cc(S(=O)(=O)N2CCOCC2)ccc1F (configuration not stated)	i	i	i	i	i
Cc1cccc(NNC(N)=S)c1C	i	i	20µM	i	40µM
O=C(O)c1ccccc1C(=O)c1ccc(N2CCCC2)c([N+](=O)[O-])c1	i	i	?	i[11.4 µM]	i

Bioassay records deposited in PubChem by National Center for Advancing Translational Sciences (NCATS).
